Results taken from PubChem BioAssay (NCATS).
Inconclusive results are not listed. A call without a number means that no potency is given here. Active and inactive are the calls of the source. Calls come from the whole dose curve; as a rule, active = well fitted inhibition curve with a large enough effect; inconclusive = small, poorly fitted or top-dose-only effect; inactive = flat fitted curve, though single readings scatter.

What follows are compounds tested on P93_24 (assay: qHTS profiling for inhibitors of Plasmodium falciparum proliferation (AID 504749; note: nearly all actives have a fitted effect of over 60% in size)). Details: P. falciparum in erythrocytes, SYBR Green DNA, 72 h; series mostly up to 28.7 µM.
How it was run: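 Readout was DNA-dye fluorescence from lysed cultures, ex 485/em 535 nm. Parasitized red cells had grown 72 h with compound; data scaled between 0.29 uM artemisinin and DMSO wells and corrected using vehicle-only plates.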

Compound	Potency
CC(=O)Nc1ccccc1	inactive
O=C(/C=C/c1ccccc1)OCc1ccccc1	inactive
c1ccc2[nH]ccc2c1	inactive
NC(N)=NS(=O)(=O)c1ccc(N)cc1	inactive
Cc1ccc(S(=O)(=O)NC(=O)NC2CCCCC2)cc1	inactive
C[C@H]1COc2c(C3(N)CC3)c(F)cc3c(=O)c(C(=O)O)cn1c23	inactive
Cc1c(NC(C)C)c(=O)n(-c2ccccc2)n1C	inactive
CCCCCC(N)=O	inactive
Cn1c(=O)c2c(ncn2CCO)n(C)c1=O	inactive
CC(C)c1cc2c(cc1S(=O)(=O)O)[C@@]1(C)CCC[C@@](C)(C(=O)O)[C@@H]1CC2	inactive
O=C(NCCCN1CCOCC1)c1ccc(Cl)cc1	inactive
COc1ccccc1OC(=O)Oc1ccccc1OC	inactive
OCc1ccc(Cl)cc1Cl	inactive
CC(=O)Nc1cccc(O)c1	inactive
FC(F)(F)C(Cl)Br (stereo unspecified)	inactive
Cc1c(N(C)C)c(=O)n(-c2ccccc2)n1C	inactive
CCN(CC)CC1CCCCN1CC(=O)N1c2ccccc2C(=O)Nc2cccnc21 (stereo unspecified)	inactive
Cc1cccc(Nc2ccccc2C(=O)O)c1C	inactive

Compound	Potency
COc1ccccc1Oc1c(NS(=O)(=O)c2ccc(C(C)(C)C)cc2)nc(-c2ncccn2)nc1OCCO	inactive
CCc1nnc(NS(=O)(=O)c2ccc(N)cc2)s1	inactive
Cc1c(C(=O)NCCO)[n+](=O)c2ccccc2n1[O-]	inactive
O=C1c2cccc(O)c2C(=O)c2c(O)cccc21	inactive
CCCCCCCC(=O)OCC(COC(=O)CCCCCCC)OC(=O)CCCCCCC	inactive
NNC(=O)CP(=O)(c1ccccc1)c1ccccc1	inactive
Nc1ncnc2c1ncn2[C@@H]1O[C@H](COP(=O)(O)O)[C@@H](O)[C@H]1O	inactive
CC1CCc2cc(F)cc3c(=O)c(C(=O)O)cn1c23 (stereo unspecified)	inactive
O=C(O)c1cc(=O)c2ccccc2o1	inactive
C=CCSCC1Nc2cc(Cl)c(S(N)(=O)=O)cc2S(=O)(=O)N1 (stereo unspecified)	inactive
O=C(O)Cc1ccc(CCNS(=O)(=O)c2ccc(Cl)cc2)cc1	inactive
CC[N+](CC)(CC(=O)Nc1c(C)cccc1C)Cc1ccccc1	inactive
O=c1[nH]c(=O)c2ccccc2o1	inactive
O=C(O)c1ccccc1OP(=O)(O)O	inactive
O=S1(=O)OC(c2ccc(O)cc2)(c2ccc(O)cc2)c2ccccc21	inactive
COc1ccc(C(=O)N2CCN(CC(=O)N3CCOCC3)CC2)cc1	inactive
OCC(O)CS (stereo unspecified)	inactive
CN1CCN(C(=O)C2CCCCC2)CC1	inactive
